Screens as filed in PubChem BioAssay.
NALP1 inh: NALP1 inflammasome inhibitors in reconstituted yeast, colorimetric, S. cerevisiae, triplicate retest; S. cerevisiae NALP1/ASC/caspase-1 growth, X-gal OD620, 72 h; inhibition, % at 10 µM; 280,000 compounds, 0.61% hits; in the data active = inhibition mostly above about 24%, no sharp cut-off; inactive = mostly below about 32%
HSF1 activator: HSF-1 activators, primary screen, NIH3T3-HGL cells, MG132 stress, luminescence, single point. NIH3T3-HGL HSF-1 luciferase reporter, 8 h; 100% = twice DMSO control signal. activation, % at 9 µM. 300,000 compounds, 1.7% hits;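 active = mean replicate activation of at least 50% with a set share of replicates each reaching 50%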;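 note: 0% = median of the neutral control wells and 100% = twice that signal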
p-CIP stab down: p/CIP-EGFP fusion destabilizers, primary screen, fluorescence, F442A cells; Q05BA5; 16 h; decrease of EGFP signal, % at 10 µM; 290,000 compounds, 0.01% hits; AID 1984, 2009;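 active = EGFP signal decrease of at least 30% at 10 µM or well 3 SD below plate mean, unless failing retest; inactive = the rest, including hits failing retest or dose response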
Target sequence (Q05BA5 1-1403): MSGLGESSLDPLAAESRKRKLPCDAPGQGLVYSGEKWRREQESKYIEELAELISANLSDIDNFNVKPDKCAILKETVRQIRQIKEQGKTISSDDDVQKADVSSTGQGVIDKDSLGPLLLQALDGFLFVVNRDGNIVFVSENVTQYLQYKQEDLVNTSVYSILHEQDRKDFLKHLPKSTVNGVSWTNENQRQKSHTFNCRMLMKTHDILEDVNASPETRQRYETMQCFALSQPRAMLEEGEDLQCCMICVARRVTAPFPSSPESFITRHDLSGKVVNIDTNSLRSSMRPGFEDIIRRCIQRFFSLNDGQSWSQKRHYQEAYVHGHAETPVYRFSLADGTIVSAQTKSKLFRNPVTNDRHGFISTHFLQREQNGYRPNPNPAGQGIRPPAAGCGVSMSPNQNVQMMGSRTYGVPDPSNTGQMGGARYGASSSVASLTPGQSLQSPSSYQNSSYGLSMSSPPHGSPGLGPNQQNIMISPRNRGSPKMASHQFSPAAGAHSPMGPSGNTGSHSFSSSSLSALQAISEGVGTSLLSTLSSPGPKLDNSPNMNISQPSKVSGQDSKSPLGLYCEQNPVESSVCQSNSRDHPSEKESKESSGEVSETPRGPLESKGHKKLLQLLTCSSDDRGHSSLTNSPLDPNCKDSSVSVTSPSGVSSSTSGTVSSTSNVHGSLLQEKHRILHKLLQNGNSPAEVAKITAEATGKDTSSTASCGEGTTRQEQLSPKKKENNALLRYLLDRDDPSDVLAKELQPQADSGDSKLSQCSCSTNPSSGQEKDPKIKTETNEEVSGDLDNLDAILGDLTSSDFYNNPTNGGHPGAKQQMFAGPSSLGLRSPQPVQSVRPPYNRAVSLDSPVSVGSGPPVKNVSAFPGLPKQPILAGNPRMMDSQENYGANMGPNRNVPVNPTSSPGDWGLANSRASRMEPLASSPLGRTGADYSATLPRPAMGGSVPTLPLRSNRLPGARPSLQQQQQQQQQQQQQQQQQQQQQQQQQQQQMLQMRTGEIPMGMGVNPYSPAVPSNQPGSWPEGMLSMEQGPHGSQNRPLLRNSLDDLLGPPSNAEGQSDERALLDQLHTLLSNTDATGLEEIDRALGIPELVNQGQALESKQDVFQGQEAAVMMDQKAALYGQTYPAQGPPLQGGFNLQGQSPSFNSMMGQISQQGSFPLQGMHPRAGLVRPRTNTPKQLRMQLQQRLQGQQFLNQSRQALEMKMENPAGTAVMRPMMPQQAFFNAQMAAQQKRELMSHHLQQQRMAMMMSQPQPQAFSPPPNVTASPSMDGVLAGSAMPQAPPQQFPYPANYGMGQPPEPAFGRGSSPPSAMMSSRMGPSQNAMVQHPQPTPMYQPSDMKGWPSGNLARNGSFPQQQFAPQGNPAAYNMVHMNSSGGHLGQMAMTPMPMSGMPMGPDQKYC
Hsp70 activator: Hsp70 transcriptional activators, primary screen, cell-based, HeLa, Hsp70 promoter luciferase, luminescence, 10 µM | HeLa Hsp70 promoter luciferase reporter; scaled: vehicle 0, proteasome-inhibitor control 100% | activation, % at 10 µM | 200,000 compounds, 0.04% hits | AID 1203, 2008;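 active = activation above the mean across all tested compounds plus 3 SD, cutoff set per campaign, cut at about 5.5% in these data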;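 note: 100% = MG132 at 30 µM as the positive control and 0% = DMSO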
HSF1 inh: HSF1 inhibitors in luciferase reporter cells, primary screen, cell-based, NIH3T3, luminescence; NIH3T3-HGL HSE-luciferase, MG132-induced, luminescence 8 h; hits give low values; activity change, negative = inhibition, % at 7.5 µM (by protocol); 300,000 compounds, 0.77% hits;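 active = more than half of replicate wells show activity change below -50%, luminescence cut by over half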;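 note: luciferase reports HSF-1 transcriptional activity via heat shock element; 0% = median of DMSO wells and -100% = zero luminescence signal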
HSP90 inh: HSP90 inhibitors, primary screen, cell lysate, luminescence; Rabbit reticulocyte lysate, luciferase refolding luminescence, 3 h; inhibition, % at 5.6 µM; 290,000 compounds, 0.91% hits;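 active = inhibition above the screen-wide mean plus 3 SD, computed separately per campaign, cut at about 16% in these data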;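 note: 0% = DMSO wells and 100% = 60 µM geldanamycin wells; inhibitors lower the luminescence because luciferase stays unfolded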
* = called active by the depositor. The list is not random: actives were taken first. Their share in the collection is about 3.8%.

What do the screens show for `CC1(c2ccc(C#N)cc2)NC(=O)N(CC(=O)Nc2cc(S(=O)(=O)N3CCOCC3)ccc2Cl)C1=O` (configuration not stated)?
NALP1 inh: 6; HSF1 activator: 7; p-CIP stab down: 0; Hsp70 activator: 0; HSF1 inh: 7; HSP90 inh: 6

What do the screens show for `Cc1ccsc1/C=C/c1ccc2cccc(O)c2n1`?
NALP1 inh: 12; HSF1 activator: 71*; p-CIP stab down: 4; Hsp70 activator: 0; HSF1 inh: 46; HSP90 inh: 2

What do the screens show for `C[C@@H]1CCC2[C@](C)(CO)[C@@H](O)CC[C@]2(C)[C@@]12C[C@](CO)(CC(=O)O)CO2` (some centres not stated)?
NALP1 inh: 17; HSF1 activator: 1; p-CIP stab down: 7; HSF1 inh: -6; HSP90 inh: -3

How did CCOc1cc(C(c2c(C)[nH][nH]c2=O)c2c(C)[nH][nH]c2=O)ccc1OCc1ccc([N+](=O)[O-])cc1 do in these assays?
NALP1 inh: 1; HSF1 activator: 129*; p-CIP stab down: -3; Hsp70 activator: 0; HSF1 inh: 95; HSP90 inh: 2

What do the screens show for `Cn1cc([N+](=O)[O-])c(C(=O)Nc2cc(Oc3cccnc3)cc([N+](=O)[O-])c2)n1`?
NALP1 inh: 13; HSF1 activator: 142*; p-CIP stab down: -5; Hsp70 activator: 0; HSF1 inh: 114; HSP90 inh: 1

Results for COc1ccccc1CNC(=O)c1cc2ccccc2oc1=O ?
NALP1 inh: 28*; HSF1 activator: -3; p-CIP stab down: -21; HSF1 inh: 0; HSP90 inh: -4

What do the screens show for `COc1ccc(NC(=O)Oc2cc(C)ccc2C(C)C)cc1`?
NALP1 inh: -12; HSF1 activator: -15; p-CIP stab down: -5; HSF1 inh: -10; HSP90 inh: 0

What do the screens show for `O=c1c2ccccc2[nH]c(=S)n1CCC1=CCCCC1`?
NALP1 inh: 12; HSF1 activator: 73*; p-CIP stab down: 4; Hsp70 activator: 0; HSF1 inh: 36; HSP90 inh: 0

How did Cc1noc(C)c1S(=O)(=O)N1CCCC1C(=O)O (configuration not stated) do in these assays?
NALP1 inh: 16; HSF1 activator: 2; p-CIP stab down: -7; HSF1 inh: -4; HSP90 inh: 1

How did Fc1ccc(/C=C2\CCCC3=C2Nc2ncnn2C3c2ccc(F)cc2)cc1 (configuration not stated) do in these assays?
NALP1 inh: -18; HSF1 activator: 98*; p-CIP stab down: -3; Hsp70 activator: 0; HSF1 inh: 66; HSP90 inh: 1

What do the screens show for `Cc1c(Cc2ccccc2)c(NCCN(C)C)n2c(nc3ccccc32)c1C#N`?
NALP1 inh: 39; HSF1 activator: -29; p-CIP stab down: 10; HSF1 inh: -24; HSP90 inh: 2

How did Cc1cc(C)c(NC(=O)CNC(=O)c2ccc(-n3cncn3)c([N+](=O)[O-])c2)c(C)c1 do in these assays?
HSF1 activator: -17; HSF1 inh: -6

What do the screens show for `CCOC(=O)N=Nc1c(O)n(CC(=O)OC)c2ccccc12`?
NALP1 inh: 16; HSF1 activator: -48; p-CIP stab down: 1; Hsp70 activator: 0; HSF1 inh: -33; HSP90 inh: 3

How did CC(=O)Nc1ccc(NC(=O)C(C)OC(=O)CNS(=O)(=O)c2ccc(Br)cc2Cl)cc1 (configuration not stated) do in these assays?
NALP1 inh: -4; HSF1 activator: -5; p-CIP stab down: -2; HSF1 inh: -2; HSP90 inh: 3

Results for COc1cc(/C=N/NC(=O)c2cc(C)oc2C)ccc1O ?
NALP1 inh: 1; HSF1 activator: -70; p-CIP stab down: 1; Hsp70 activator: 0; HSF1 inh: -61*; HSP90 inh: 0

How did COc1ccc(C2(CNC(=O)c3ccc(N)cc3)CCCC2)cc1 do in these assays?
NALP1 inh: 42*; HSF1 activator: -13; p-CIP stab down: -2; HSF1 inh: 0; HSP90 inh: 2

How did Cc1cc(C)c(C)c(S(=O)(=O)NCc2ccco2)c1C do in these assays?
NALP1 inh: 2; HSF1 activator: 78*; p-CIP stab down: -6; Hsp70 activator: 0; HSF1 inh: 46; HSP90 inh: 2

What do the screens show for `COc1ccc(-c2nn(-c3ccccc3)cc2C(=O)NC2CCCCC2C)cc1` (configuration not stated)?
HSF1 activator: -6; HSF1 inh: -4

Results for Cc1ccc(NC(=O)CSCC(=O)OC(C)C(=O)Nc2ccc(S(N)(=O)=O)cc2)c(C)c1 (configuration not stated) ?
HSF1 activator: -31; HSF1 inh: -12

Results for Cc1cc(NS(=O)(=O)c2ccc(NC(=O)c3ccco3)cc2)nc(C)n1 ?
NALP1 inh: 4; HSF1 activator: -14; p-CIP stab down: -3; Hsp70 activator: 0; HSF1 inh: -3; HSP90 inh: 1

Results for Cc1ccc(S(=O)(=O)Cc2cc(F)c([N+](=O)[O-])cc2[N+](=O)[O-])cc1 ?
NALP1 inh: 47*; HSF1 activator: 6; p-CIP stab down: -22; HSF1 inh: 0; HSP90 inh: 2

Results for CN(CCOC(=O)c1cccc(Br)c1)C(C)(C)C ?
NALP1 inh: 28*; HSF1 activator: 4; p-CIP stab down: 0; Hsp70 activator: 0; HSF1 inh: -12; HSP90 inh: -3

How did Nc1ccc2oc(C3CCCCC3)nc2c1 do in these assays?
NALP1 inh: -10; HSF1 activator: -93; p-CIP stab down: -16; Hsp70 activator: 0; HSF1 inh: -91*; HSP90 inh: -2

Results for CC1CCCN(CCOCCOc2ccc(Br)cc2Cl)C1 (configuration not stated) ?
NALP1 inh: 48*; HSF1 activator: 0; p-CIP stab down: -18; Hsp70 activator: 0; HSF1 inh: -7; HSP90 inh: 0

What do the screens show for `O=C(CCn1c(=O)oc2ccccc21)Nc1ccccc1`?
NALP1 inh: 9; HSF1 activator: 101*; p-CIP stab down: -12; Hsp70 activator: 1; HSF1 inh: 46; HSP90 inh: -2

What do the screens show for `CCCCNC(=O)c1onc(CSc2ccc(F)c(F)c2)c1C(=O)NCCCC`?
HSF1 activator: 4; HSF1 inh: 11

Results for Cc1[nH]n(-c2ccccc2)c(=O)c1N=Nc1ccccc1 ?
NALP1 inh: -6; HSF1 activator: 41; p-CIP stab down: 8; Hsp70 activator: 0; HSF1 inh: 25; HSP90 inh: -1
